Results taken from PubChem BioAssay (NCATS).
Records with an inconclusive call do not appear. Activity calls are given as the source filed them. The call rests on the fitted dose curve; in most records, active means well fitted curve in the direction sought with a large enough effect; inconclusive means small, poorly fitted or top-dose-only effect, or another doubt; inactive means no such curve, though single readings can be large; an effect the other way counts as inactive or inconclusive.

Assays:
[1] = target: Cellular tumor antigen p53 (Homo sapiens) (UniProt P04637); experiment: Primary qHTS for small molecule compounds that upregulate eGFP-tagged delta133p53alpha (in N-terminal) cells. (AID 2060322); settings: NCI-H358 eGFP-delta133p53alpha fluorescence, 24 h; activation: active compounds read high;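 further: series mostly up to about 56 µM; 0% = DMSO vehicle and 100% = reference activator; nearly all actives have a fitted effect of over 75% in size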
Cellular tumor antigen p53 (Homo sapiens), sequence (P04637 whole entry, looked up): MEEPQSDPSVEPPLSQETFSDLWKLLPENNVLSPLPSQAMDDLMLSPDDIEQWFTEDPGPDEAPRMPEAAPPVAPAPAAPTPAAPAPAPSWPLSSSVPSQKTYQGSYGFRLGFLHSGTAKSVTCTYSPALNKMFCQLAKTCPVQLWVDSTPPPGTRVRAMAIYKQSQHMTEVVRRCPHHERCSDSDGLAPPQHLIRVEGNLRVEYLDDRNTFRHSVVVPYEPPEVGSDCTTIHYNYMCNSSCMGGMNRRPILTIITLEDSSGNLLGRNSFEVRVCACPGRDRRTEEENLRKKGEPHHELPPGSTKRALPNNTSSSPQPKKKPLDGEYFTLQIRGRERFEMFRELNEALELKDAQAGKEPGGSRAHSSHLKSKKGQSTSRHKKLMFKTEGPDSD
Procedure, shortened: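 NCI-H358 cells pre-induced 24 h with 10 ng/ml doxycycline to express N-terminal eGFP-delta133p53alpha, then dosed 24 h at 37C without doxycycline; fixed, Hoechst-stained, GFP intensity by laser scanning cytometry, normalized to DMSO (0%) and 57.5 uM 5-azacytidine (100%).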

[2] = target: Aldehyde dehydrogenase, mitochondrial (Homo sapiens) (UniProt P05091); experiment: qHTS for Inhibitors of the Aldehyde Dehydrogenase Family (ALDH2) Primary screen (AID 2061308);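 further: plate controls were vehicle for no effect and reference inhibitor for full effect; nearly all actives have a fitted effect of over 55% in size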
[3] = target: Retinaldehyde dehydrogenase 3 (Homo sapiens) (UniProt P47895); experiment: qHTS for Inhibitors of the Aldehyde Dehydrogenase Family (ALDH1A3) Primary screen (AID 2061315);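 further: plate controls were DMSO vehicle for no effect and reference inhibitor for full effect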

CC1(O)CCCC2(C)C1CCC13CC(CO)C(CCC12)C3 (configuration not stated)
inactive: activation [1] 0% | Potency [2] | Potency [3]

C[C@@H]1O[C@@H](O[C@@H]2[C@@H](O)[C@H](O[C@@H]3[C@@H](O)[C@@H](O)[C@H](O[C@H]4[C@H](OC(=O)[C@]56CCC(C)(C)C[C@H]5C5=CCC7[C@@]8(C)C[C@H](O)[C@H](O[C@@H]9O[C@@H](C)[C@H](O)[C@@H](O)[C@H]9O)[C@@](C)(CO)C8CC[C@@]7(C)[C@]5(C)C[C@H]6O)O[C@H](C)[C@H](O)[C@@H]4O)O[C@H]3C)OC[C@H]2O)[C@H](O)[C@H](O)[C@H]1O (some centres not stated)
inactive: activation [1] 19.6% | activity change, negative = inhibition [2] 0.778% [at 11.2 µM] | activity change, negative = inhibition [3] 5.2% [at 11.2 µM]

C[C@@H]1O[C@@H](O[C@H]2[C@H](OC(=O)[C@]34CCC(C)(C)C[C@H]3C3=CCC5[C@@]6(C)C[C@H](O)[C@H](O[C@@H]7O[C@H](CO)[C@@H](O[C@H]8OC[C@](O)(CO)[C@H]8O)[C@H](O)[C@H]7O)[C@@](C)(CO)C6[C@H](O)C[C@@]5(C)[C@]3(C)C[C@H]4O)OC[C@H](O)[C@@H]2O)[C@H](O)[C@H](O)[C@H]1O[C@@H]1OC[C@@H](O)[C@H](O[C@@H]2OC[C@](O)(CO)[C@H]2O)[C@H]1O (some centres not stated)
inactive: activation [1] -17.6% | activity change, negative = inhibition [2] 8.6% [at 11.2 µM] | activity change, negative = inhibition [3] -7.49% [at 11.2 µM]

C[C@@H]1O[C@@H](O[C@@H]2[C@@H](O)[C@H](O[C@H]3[C@H](O[C@H]4CC[C@@]5(C)C(CC[C@]6(C)C5CC=C5[C@@H]7CC(C)(C)CC[C@]7(C(=O)O[C@@H]7O[C@H](CO)[C@@H](O)[C@H](O)[C@H]7O)CC[C@]56C)C4(C)C)O[C@H](C(=O)O)[C@@H](O)[C@@H]3O)OC[C@H]2O)[C@H](O)[C@H](O)[C@H]1O (some centres not stated)
inactive: activation [1] -27.5% | Potency [2] | Potency [3]
